According to PubChem BioAssay (NCI):
About 83,000 compounds went through this panel and 20% of them were active in at least one assay; those are over-represented in the sample as a whole.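 48-hour exposure, single concentration, 96-well plates; percent growth endpoint where 0 means no net growth. Active: below 10.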 Unmarked numbers belong to inactive results. The source made the active and inactive calls.

What follows are compounds tested on SF-295 CNS (assay: NCI-60 one-dose screen, 48 h (100 = growth as untreated, 0 = no growth, -100 = all killed)). Details: 10 µM unless noted.

Compared with `COc1ccc(C(=O)c2cc3c(N)c(C(=O)Nc4ccc(Br)cc4)sc3nc2C)cc1`, `COc1ccc(Nn2c(SCC(=O)Nc3nc(-c4ccc(Cl)cc4)cs3)nc(C)c2C)cc1` is lower in growth: 86.6% for the first, 43.9% for the second.

Going from `CCOC(=O)Oc1c(OC)cc(C(=O)O[C@@H]2C[C@@H]3CN4CCc5c([nH]c6cc(OC)ccc56)[C@H]4C[C@@H]3[C@H](C(=O)OC)[C@H]2OC)cc1OC` to `C=C(C)[C@H]1CC/C(C)=C/CC[C@]2(C)O[C@H]2CC/C(COC(=O)[C@@H](OC(C)=O)[C@H](NC(=O)c2ccccc2)c2ccccc2)=C\[C@@H]1O`, the growth rises from 74.3% to 88.8%.

Going from `COc1ccc(-c2nc(N/N=C/c3ccco3)nc(N3CCOCC3)c2C#N)cc1` to `COc1ccc(-c2nc(N=Nc3c(O)[nH]c4ccccc34)nc(N3CCOCC3)c2C#N)cc1`, the growth falls from 90.1% to 86.4%.

Compared with `CCC(=O)c1ccc(O)c(OC)c1`, `COc1ccc(-c2nn(Cc3ccccc3)c3c2-c2oncc2CC3)cc1OC` is lower in growth: 105% for the first, 96.5% for the second.

Compared with `CCCCCCCCCCCCCCCC(=O)OC[C@@]1(O)C[C@@]23CC[C@@H]4C(C)(C)[C@H](O)CC[C@@]4(C)[C@@H]2CC[C@H]1C3`, `CN1CCN(C(=O)[C@]2(C)CC[C@]3(C)CC[C@]4(C)C(=CC(=O)[C@@H]5[C@@]6(C)CCC(=O)NC(C)(C)[C@@H]6CC[C@]54C)[C@@H]3C2)CC1` is lower in growth: 112% for the first, 98.3% for the second.

Compared with `FC(F)(F)Oc1cccc(-c2cc(NCCCCCCNc3cc(-c4cccc(OC(F)(F)F)c4)nc4ccc(N5CCCC5)cc34)c3cc(N4CCCC4)ccc3n2)c1`, `COc1ccc(C2=C(c3ccccc3)c3ccc(OC(C)=O)cc3OC2(C)C)cc1` is higher in growth: 34.1% for the first, 72.3% for the second.

Compared with `CC1=CC2(C)/C=C(C)/C=C\CC(O)/C=C3/C=CC(=C4C(=O)OC2(CC1C)C4=O)OC3` (stereo unspecified), `O=C1OC(=O)C2C1CC=CC2c1ccccc1` (stereo unspecified) is higher in growth: 41.4% for the first, 95.8% for the second.

First: O=C(O)c1cn(C2CC2)c2cc(N3CCN(C(=O)C[n+]4cccc5ccccc54)CC3)c(F)cc2c1=O
Second: Clc1nc(Nc2ccccc2)nc(Nc2ccccc2)n1
The growth of the first is higher: 107% for the first, 100% for the second.

Compared with `Cn1c2c(Cl)c(Cl)ccc2c2cc(N)[nH]c(=O)c21`, `O=C1Nc2c(ccc(Cl)c2Cl)/C1=C/c1ccccn1` is higher in growth: 53.7% for the first, 107% for the second.

First: Cc1ccc2nc3c(cc2c1)CSc1nnc(-c2ccc[nH]c2=S)n1N3
Second: CC(C)(C)CC(C)(C)Nc1c(-c2ccc3c(c2)OCO3)nc2cnccn12
The growth of the first is higher: 108% for the first, 86.2% for the second.

With `O=c1[nH]c2c(s1)CCCC2CN1CCCCC1` (stereo unspecified) the growth was 104%.

With `Cc1c2c(cc[n+]1Cc1ccc(F)cc1)c1ccc(OCc3cccc(F)c3)cc1n2Cc1cccc(F)c1` the growth was -68.5% (active).
In the case of `CC(=O)c1c[nH]c2ccc(-c3ccnc(Nc4ccc(NC(=O)c5cccc(F)c5)c(CN5CCOCC5)c4)n3)cc12`, the growth is reported as -17.2% (active).

The compounds below were run on SF-539 CNS in the same assay as above. Details: 10 µM unless noted.

First: CC(C)Cc1ccc(C(C)C(=O)NCc2ccc(Cn3c(=O)sn(-c4ccc(Cl)cc4)c3=O)cc2)cc1 (stereo unspecified)
Second: COc1ccc(Nn2c(SCC(=O)Nc3nc(-c4ccc(Cl)cc4)cs3)nc(C)c2C)cc1
The growth of the first is lower: 63% for the first, 79.1% for the second.

First: COc1ccc(Cn2nc3c(c2-c2cc(OC)c(OC)c(OC)c2)-c2oncc2CC3)cc1
Second: COc1ccc(-c2nn(Cc3ccccc3)c3c2-c2oncc2CC3)cc1OC
The growth of the first is lower: 89.1% for the first, 93.3% for the second.

Compared with `Cc1ccc(C(c2c(O)c3cc(Br)ccc3[nH]c2=O)c2c(O)c3cc(Br)ccc3[nH]c2=O)cc1`, `Cc1ccc2[nH]c(=O)cc(-n3nncc3COc3ccc(C=O)cc3)c2c1` is higher in growth: 91.2% for the first, 99.4% for the second.

Going from `CN1CCN(Cc2ccc(NC(=O)c3cncc(C#Cc4cnccc4C(F)(F)F)c3)cc2C(F)(F)F)CC1` to `O=C(Nc1sc2c(c1C(=O)O)CCCC2)c1cccc(C(F)(F)F)c1`, the growth rises from 28.8% to 93.4%.

First: COc1cc2nnn3c4ncccc4c(N=O)c3c2cc1OC
Second: COc1cc2ncnc(Nc3ccc(C(=O)/C=C/c4ccc(C(F)(F)F)cc4F)cc3)c2cc1OC
The growth of the first is higher: 98.6% for the first, 93.7% for the second.

First: Cc1cc2nc(-c3ccccc3)c(-c3ccccc3)nc2cc1C
Second: Clc1nc(Nc2ccccc2)nc(Nc2ccccc2)n1
The growth of the first is higher: 109% for the first, 100% for the second.

First: CCCOc1nc(SCCC)nc2c1cnn2-c1ccccc1
Second: CC(=O)OCCCCCNc1ccccc1
The growth of the first is higher: 98.4% for the first, 94.2% for the second.

Going from `NC(=O)c1cccc(-c2ccccc2N2CCCCC2)c1` to `O=C(O)c1cn(C2CC2)c2cc(N3CCN(C(=O)C[n+]4cccc5ccccc54)CC3)c(F)cc2c1=O`, the growth falls from 97.8% to 69.1%.

First: CCN1C(=O)N(CC)C2NC(SC)=NC21 (stereo unspecified)
Second: O=c1[nH]c2c(s1)CCCC2CN1CCCCC1 (stereo unspecified)
The growth of the first is lower: 98.7% for the first, 105% for the second.

Compared with `C/C(=C(/c1ccccc1)c1ccc(OCC(O)CN2CCOCC2)cc1)c1ccccc1` (stereo unspecified), `C=C(C)[C@H]1CC/C(C)=C/CC[C@]2(C)O[C@H]2CC/C(COC(=O)[C@@H](OC(C)=O)[C@H](NC(=O)c2ccccc2)c2ccccc2)=C\[C@@H]1O` is higher in growth: 74.2% for the first, 87.2% for the second.

Going from `COc1ccc(C(=O)c2cc3c(N)c(C(=O)Nc4ccc(Br)cc4)sc3nc2C)cc1` to `COc1ccc(C2=C(c3ccccc3)c3ccc(OC(C)=O)cc3OC2(C)C)cc1`, the growth rises from 66.2% to 102%.

First: CCOC(=O)Oc1c(OC)cc(C(=O)O[C@@H]2C[C@@H]3CN4CCc5c([nH]c6cc(OC)ccc56)[C@H]4C[C@@H]3[C@H](C(=O)OC)[C@H]2OC)cc1OC
Second: CCC(=O)c1ccc(O)c(OC)c1
The growth of the first is lower: 79.9% for the first, 111% for the second.

Going from `COc1ccc(-c2nc(N/N=C/c3ccco3)nc(N3CCOCC3)c2C#N)cc1` to `CC(C)(C)CC(C)(C)Nc1c(-c2ccc3c(c2)OCO3)nc2cnccn12`, the growth rises from 74.2% to 91.5%.

First: CCCCCCCCCCCCCCCC(=O)OC[C@@]1(O)C[C@@]23CC[C@@H]4C(C)(C)[C@H](O)CC[C@@]4(C)[C@@H]2CC[C@H]1C3
Second: CN1CCN(C(=O)[C@]2(C)CC[C@]3(C)CC[C@]4(C)C(=CC(=O)[C@@H]5[C@@]6(C)CCC(=O)NC(C)(C)[C@@H]6CC[C@]54C)[C@@H]3C2)CC1
The growth of the first is higher: 97.8% for the first, 92% for the second.

Compared with `O=C1OC(=O)C2C1CC=CC2c1ccccc1` (stereo unspecified), `O=C1Nc2c(ccc(Cl)c2Cl)/C1=C/c1ccccn1` is higher in growth: 88.3% for the first, 92.8% for the second.

Going from `Cn1c2c(Cl)c(Cl)ccc2c2cc(N)[nH]c(=O)c21` to `Cc1ccc2nc3c(cc2c1)CSc1nnc(-c2ccc[nH]c2=S)n1N3`, the growth rises from 82.8% to 97.3%.

`COc1ccc(/C=C/c2n[nH]c3ccc(N4CCOC4=O)cc23)cc1` was tested, and the growth was -1.43% (active).
With `COc1ccc(-c2nc(N=Nc3c(O)[nH]c4ccccc34)nc(N3CCOCC3)c2C#N)cc1` the growth was -47.2% (active).
`FC(F)(F)Oc1cccc(-c2cc(NCCCCCCNc3cc(-c4cccc(OC(F)(F)F)c4)nc4ccc(N5CCCC5)cc34)c3cc(N4CCCC4)ccc3n2)c1` was tested, and the growth was 8.48% (active).
`Cc1c2c(cc[n+]1Cc1ccc(F)cc1)c1ccc(OCc3cccc(F)c3)cc1n2Cc1cccc(F)c1` was tested, and the growth was -65.4% (active).
`CC1=CC2(C)/C=C(C)/C=C\CC(O)/C=C3/C=CC(=C4C(=O)OC2(CC1C)C4=O)OC3` (stereo unspecified) was tested, and the growth was -82.1% (active).
With `CC(=O)c1c[nH]c2ccc(-c3ccnc(Nc4ccc(NC(=O)c5cccc(F)c5)c(CN5CCOCC5)c4)n3)cc12` the growth was -56% (active).
